# Test results from PubChem BioAssay (NCATS).
# Inconclusive results are not listed. Entries that show only a call come without a potency. More than one record can exist for a structure, and the calls need not agree. Active and inactive are the calls of the source. Unless noted, calls follow the shape of the dose curve; as a rule, active = well fitted curve in the direction sought with a large enough effect; inconclusive = small, poorly fitted or top-dose-only effect, or another doubt; inactive = no such curve, though single readings can be large; an effect the other way counts as inactive or inconclusive.
# Legend:
# [1] = P-glycoprotein substrates identified in KB-8-5-11 adenocarcinoma cell line, qHTS therapeutic library screen (AID 1346987); also: series mostly up to about 44 µM; nearly all actives have a fitted effect of over 65% in size
# Method in brief: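 Steps: plate 500 KB-8-5-11 cells/well in DMEM + 10% FCS (colchicine removed); pin compounds in dose-response; incubate 72 h, 37 degree C, 5% CO2; add CellTiter-Glo, 5 min; read luminescence.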
# [2] = NS1 protein of Zika virus - qHTS assay to identify small molecule inhibitors in human HEK 293 cells (AID 1347053); also: nearly all actives have a fitted effect of over 55% in size; also: potency is read from the fitted curve at half-maximal effect
# Method in brief: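 Inhibition of NS1 expression was scored in HEK 293 cells given compound 1 h ahead of MR766 virus (MOI = 0.5). Following 24 h at 37 C, two anti-NS1 antibodies generated a TR-FRET signal, scaled between uninfected and infected controls.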
# [3] = biological target: Atrial natriuretic peptide receptor 2 (Homo sapiens) (UniProt P20594); test: Natriuretic polypeptide receptor (hNpr2) antagonism - Pilot subtype selectivity assay (AID 1347050; calls by dose curve)
# Method in brief: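 Pilot selectivity screen against hNpr2: HEK293 cGMP-sensor cells are treated with LOPAC1280 compounds, then with hNppC peptide at 1 nM final. The cGMP-driven luminescence change over 20 min at room temperature is the read-out.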
# [4] = biological target: T1, Tyrosine-protein phosphatase non-receptor type substrate 1 (Homo sapiens) + Leukocyte surface antigen CD47 (Homo sapiens) (UniProt P78324+Q08722); test: CD47-SIRPalpha protein protein interaction - HTRF assay qHTS validation (AID 1347058; active = well fitted curve in the direction sought with a large enough effect in the signal ratio, not every such curve was filed as active; the % refers to the signal ratio;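 also: recombinant soluble extracellular CD47 with His tag and biotinylated SIRPalpha domains; series mostly up to about 38 µM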)
# Method in brief: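 TR-FRET read (Ch1/Ch2 ratio) of soluble extracellular CD47 and Avi-biotinylated SIRPalpha domains in PBS pH 7.4 with 0.05% IGEPAL; 7-point compound titration. Sequential 30 min room-temperature steps; non-biotinylated SIRPalpha as control inhibitor.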
# [5] = biological target: T1, Tyrosine-protein phosphatase non-receptor type substrate 1 (Homo sapiens) + Leukocyte surface antigen CD47 (Homo sapiens); test: CD47-SIRPalpha protein protein interaction - Alpha assay qHTS validation (AID 1347059);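 also: bead proximity luminescence from CD47 binding SIRPalpha after compound preincubation with SIRPalpha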
# Method in brief: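 Binding is measured by AlphaScreen proximity: Ni-NTA acceptor beads capture His-CD47, streptavidin donor beads capture biotin-SIRPalpha. Each of three additions (SIRPalpha with compound, CD47, beads) incubates 30 min at room temperature protected from light.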
# [6] = Natriuretic polypeptide receptor (hNpr1) antagonism - Pilot counterscreen GloSensor control cell line (AID 1347045; calls by dose curve; also: series mostly up to about 38 µM)
# Method in brief: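 Luminescence was read before and 20 min after adding 50 uM SNP, which stimulates soluble guanylyl cyclase. The HEK293 cells expressing the GloSensor cGMP sensor had been preloaded with 2% reagent for 2 h and treated with compound.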
# [7] = biological target: Atrial natriuretic peptide receptor 1 (Homo sapiens) (UniProt P16066); test: Natriuretic polypeptide receptor (hNpr1) antagonism - Pilot screen (AID 1347049; calls by dose curve;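 also: agonist-evoked cGMP luminescence read 20 min after hNppA addition; series mostly up to about 58 µM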)
# Method in brief: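 Readout is cGMP-driven firefly luciferase luminescence in HEK293 cells carrying hNpr1 and a PDE5-domain GloSensor, read before and 20 min after 0.1 nM hNppA stimulation. Cells had 2% substrate reagent for 2 h and test compound for 30 min.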
# Chain of Atrial natriuretic peptide receptor 1 (Homo sapiens) (P16066 whole entry, looked up): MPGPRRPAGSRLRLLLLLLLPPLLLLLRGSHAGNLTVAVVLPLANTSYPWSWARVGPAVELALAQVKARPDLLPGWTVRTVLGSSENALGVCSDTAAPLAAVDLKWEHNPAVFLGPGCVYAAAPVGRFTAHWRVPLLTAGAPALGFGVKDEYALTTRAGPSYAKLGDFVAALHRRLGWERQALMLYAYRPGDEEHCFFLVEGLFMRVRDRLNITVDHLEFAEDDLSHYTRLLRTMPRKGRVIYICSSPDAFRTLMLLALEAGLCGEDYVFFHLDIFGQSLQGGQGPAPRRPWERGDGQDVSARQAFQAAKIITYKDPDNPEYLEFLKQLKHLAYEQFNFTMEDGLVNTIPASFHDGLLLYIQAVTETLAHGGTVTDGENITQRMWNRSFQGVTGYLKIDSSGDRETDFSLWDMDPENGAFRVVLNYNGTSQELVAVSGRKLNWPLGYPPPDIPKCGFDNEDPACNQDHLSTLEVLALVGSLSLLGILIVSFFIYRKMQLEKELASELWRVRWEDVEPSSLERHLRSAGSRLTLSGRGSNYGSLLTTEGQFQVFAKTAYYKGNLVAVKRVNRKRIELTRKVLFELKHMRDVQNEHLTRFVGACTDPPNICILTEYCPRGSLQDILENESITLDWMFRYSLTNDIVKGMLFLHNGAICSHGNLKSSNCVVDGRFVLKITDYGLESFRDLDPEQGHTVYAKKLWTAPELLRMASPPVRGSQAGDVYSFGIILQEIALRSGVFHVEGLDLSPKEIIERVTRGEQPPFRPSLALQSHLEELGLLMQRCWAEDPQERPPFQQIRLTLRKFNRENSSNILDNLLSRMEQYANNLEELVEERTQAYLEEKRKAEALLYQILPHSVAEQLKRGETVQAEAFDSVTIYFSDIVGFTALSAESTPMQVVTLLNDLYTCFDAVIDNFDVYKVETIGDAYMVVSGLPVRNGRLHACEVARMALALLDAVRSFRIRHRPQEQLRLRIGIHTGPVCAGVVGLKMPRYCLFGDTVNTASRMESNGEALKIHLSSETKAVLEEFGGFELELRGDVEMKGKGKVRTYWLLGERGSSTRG
# Chain of Atrial natriuretic peptide receptor 2 (Homo sapiens) (P20594 whole entry, looked up): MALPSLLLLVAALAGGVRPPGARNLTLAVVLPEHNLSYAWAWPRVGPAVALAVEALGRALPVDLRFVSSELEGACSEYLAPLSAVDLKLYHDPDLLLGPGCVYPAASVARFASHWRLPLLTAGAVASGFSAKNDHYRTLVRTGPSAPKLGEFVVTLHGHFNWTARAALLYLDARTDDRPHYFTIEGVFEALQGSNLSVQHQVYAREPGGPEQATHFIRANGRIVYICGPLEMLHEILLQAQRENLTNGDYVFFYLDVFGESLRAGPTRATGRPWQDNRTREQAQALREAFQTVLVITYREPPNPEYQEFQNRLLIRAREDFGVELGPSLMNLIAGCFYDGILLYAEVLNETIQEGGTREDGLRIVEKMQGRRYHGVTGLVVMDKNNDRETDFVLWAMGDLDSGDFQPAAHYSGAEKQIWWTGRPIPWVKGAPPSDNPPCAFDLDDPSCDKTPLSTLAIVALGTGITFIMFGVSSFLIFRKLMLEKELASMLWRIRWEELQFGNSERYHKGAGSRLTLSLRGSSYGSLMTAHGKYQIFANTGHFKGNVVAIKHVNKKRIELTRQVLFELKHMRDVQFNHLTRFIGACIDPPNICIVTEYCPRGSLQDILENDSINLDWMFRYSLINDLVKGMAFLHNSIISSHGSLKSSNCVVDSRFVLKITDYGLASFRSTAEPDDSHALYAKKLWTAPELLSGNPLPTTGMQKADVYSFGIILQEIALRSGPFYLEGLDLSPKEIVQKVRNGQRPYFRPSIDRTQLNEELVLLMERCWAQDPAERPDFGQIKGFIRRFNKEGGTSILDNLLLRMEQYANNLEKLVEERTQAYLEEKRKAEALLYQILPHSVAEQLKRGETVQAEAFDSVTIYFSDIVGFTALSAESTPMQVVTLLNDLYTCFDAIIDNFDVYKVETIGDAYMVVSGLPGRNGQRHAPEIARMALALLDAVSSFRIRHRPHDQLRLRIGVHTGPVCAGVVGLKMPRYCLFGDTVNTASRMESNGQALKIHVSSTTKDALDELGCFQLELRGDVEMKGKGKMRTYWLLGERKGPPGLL
# T1 sequence (P78324 whole entry, looked up, the tested form may be a part): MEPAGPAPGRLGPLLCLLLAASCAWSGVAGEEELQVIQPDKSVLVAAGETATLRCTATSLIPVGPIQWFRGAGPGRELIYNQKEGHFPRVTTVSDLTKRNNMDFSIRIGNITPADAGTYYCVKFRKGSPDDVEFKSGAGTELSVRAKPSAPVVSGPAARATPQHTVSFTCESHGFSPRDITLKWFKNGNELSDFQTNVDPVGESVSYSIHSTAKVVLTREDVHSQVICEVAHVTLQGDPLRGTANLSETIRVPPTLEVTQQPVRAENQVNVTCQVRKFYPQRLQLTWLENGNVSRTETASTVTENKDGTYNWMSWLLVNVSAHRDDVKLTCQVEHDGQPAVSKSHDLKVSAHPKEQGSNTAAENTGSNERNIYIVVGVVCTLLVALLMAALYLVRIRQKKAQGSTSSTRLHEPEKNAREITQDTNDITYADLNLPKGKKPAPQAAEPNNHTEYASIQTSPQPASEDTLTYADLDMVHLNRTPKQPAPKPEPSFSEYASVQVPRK
# T1 sequence (Q08722 whole entry, looked up, the tested form may be a part): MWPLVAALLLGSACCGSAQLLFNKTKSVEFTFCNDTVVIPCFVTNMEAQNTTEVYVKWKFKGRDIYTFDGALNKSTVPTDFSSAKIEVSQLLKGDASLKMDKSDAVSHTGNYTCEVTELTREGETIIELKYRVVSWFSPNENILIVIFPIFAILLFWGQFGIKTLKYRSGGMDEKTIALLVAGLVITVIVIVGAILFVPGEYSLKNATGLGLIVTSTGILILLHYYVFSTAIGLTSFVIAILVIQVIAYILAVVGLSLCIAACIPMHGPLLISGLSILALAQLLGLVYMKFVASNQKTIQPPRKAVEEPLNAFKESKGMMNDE
compound,measurement,setting,value
OCCOc1ccccc1,Potency,[1],inactive
same,Potency,[2],inactive
O=c1[nH]c2ccccc2n1C1CCN(CCCC(c2ccc(F)cc2)c2ccc(F)cc2)CC1,Potency,[3],inactive
same,Potency,[2],inactive
same,outcome,[4],inactive
same,outcome,[5],inactive
O=C1NCN(c2ccccc2)C12CCN(CC1COc3ccccc3O1)CC2 (stereo not given),Potency,[6],inactive
same,Potency,[7],inactive
same,Potency,[3],inactive
same,Potency,[2],inactive
same,outcome,[4],inactive
same,outcome,[5],inactive
CC[C@@H](CO)NC(=O)[C@@H]1C=C2c3cccc4[nH]cc(c34)C[C@H]2N(C)C1,Potency,[7],inactive
same,Potency,[3],inactive
same,Potency,[2],inactive
CN1C(=S)CN=C(c2ccccc2)c2cc(Cl)ccc21,Potency,[2],inactive
Clc1ccc(CCC(Cn2ccnc2)Sc2c(Cl)cccc2Cl)cc1 (stereo not given),Potency,[2],14.8 µM (active)
CCC(C(N)=O)N1CCCC1=O (stereo not given),Potency,[1],inactive
same,Potency,[2],inactive
Cc1ccc2c(c1)C1CN(C)CCC1N2 (stereo not given),Potency,[1],inactive
same,Potency,[2],inactive
C=C1C[C@@H]2[C@H](CC[C@]3(C)C(=O)CC[C@@H]23)[C@@]2(C)C=CC(=O)C=C12,Potency,[2],inactive
C#CCOC(C(=O)OCCN(C)C)(c1ccccc1)c1ccccc1,Potency,[1],inactive
same,Potency,[2],inactive
CCN(CC)CCOC(=O)C(O)(c1ccccc1)c1ccccc1,Potency,[1],inactive
same,Potency,[2],inactive
CC(C)(C)NCC(O)c1cc(Cl)c(N)c(Cl)c1 (stereo not given),Potency,[1],inactive
same,Potency,[2],inactive
CCC(COC(=O)c1cc(OC)c(OC)c(OC)c1)(c1ccccc1)N(C)C (stereo not given),Potency,[2],inactive
O=C(O)c1ccc2[nH]cc(CCCCN3CC=C(c4ccccc4)CC3)c2c1,Potency,[1],inactive
same,Potency,[2],inactive
C[C@]12CC[C@H]3[C@@H](CCC4=CC(=O)CC[C@@H]43)[C@@H]1CC[C@@H]2OC(=O)CCc1ccccc1,Potency,[2],inactive
N[C@@H](Cc1ccc(N(CCCl)CCCl)cc1)C(=O)O,Potency,[1],inactive
same,Potency,[2],8.33 µM (active)
CCN(CC)CCN1C(=O)CN=C(c2ccccc2F)c2cc(Cl)ccc21,Potency,[2],inactive
C[C@@H]1[C@@H](C(=O)C[C@H]2O[C@@H]3O[C@]4(C)CC[C@@H]5[C@H](C)CC[C@@H]([C@H]2C)[C@@]35OO4)O[C@@H]2O[C@]3(C)CC[C@H]4[C@H](C)CC[C@@H]1[C@@]24OO3,Potency,[2],inactive
CC1OC(C)OC(C)O1 (stereo not given),Potency,[2],inactive
Cc1ccc(-c2nc3ccc(C)cn3c2CC(=O)N(C)C)cc1,Potency,[2],inactive
O=c1[nH]c2ccccc2n1CCCN1CCC(n2c(=O)[nH]c3cc(Cl)ccc32)CC1,Potency,[7],inactive
same,Potency,[2],inactive
same,outcome,[4],inactive
same,outcome,[5],inactive
CN1C[C@H](CNC(=O)OCc2ccccc2)C[C@@H]2c3cccc4c3c(cn4C)C[C@H]21,Potency,[6],inactive
same,Potency,[7],inactive
same,Potency,[3],inactive
same,Potency,[2],inactive
CCN(CC)C(=O)N[C@@H]1C=C2c3cccc4[nH]cc(c34)C[C@@H]2N(C)C1,Potency,[2],inactive
Clc1ccc(COC(Cn2ccnc2)c2ccc(Cl)cc2Cl)cc1 (stereo not given),Potency,[2],inactive
CC(=O)Nc1cc([As](=O)(O)O)ccc1O,Potency,[1],inactive
same,Potency,[2],inactive
Oc1cccc2cccnc12,Potency,[1],inactive
same,Potency,[2],14.1 µM (active) and inactive
CC(C)=CC1C(C(=O)OCc2cccc(Oc3ccccc3)c2)C1(C)C (stereo not given),Potency,[1],inactive
same,Potency,[2],inactive
CC(C)(C)CC(C)(C)c1ccc(O)cc1,Potency,[1],inactive
same,Potency,[2],inactive
O=[N+]([O-])c1cc([As](=O)(O)O)ccc1O,Potency,[1],inactive
same,Potency,[2],inactive
CC(C)NCC(O)c1ccccc1Cl (stereo not given),Potency,[1],inactive
same,Potency,[2],inactive
C[C@@H]1O[C@@H](O[C@H]2C[C@@H](O)[C@]3(CO)[C@H]4[C@H](O)C[C@]5(C)[C@@H](C6=CC(=O)OC6)CC[C@]5(O)[C@@H]4CC[C@]3(O)C2)[C@H](O)[C@H](O)[C@H]1O,Potency,[6],inactive
same,Potency,[7],inactive
same,Potency,[3],inactive
same,Potency,[2],13.2 nM (active) and inactive
same,outcome,[4],inactive
same,outcome,[5],inactive
CCCC1CCCCN1 (stereo not given),Potency,[1],inactive
same,Potency,[2],inactive
Oc1ccc(Cl)cc1Cc1ccccc1,Potency,[1],inactive
same,Potency,[2],inactive
CC(=O)[C@H]1CC[C@H]2[C@@H]3CC[C@H]4C[C@H](O)CC[C@]4(C)[C@H]3C(=O)C[C@]12C,Potency,[6],inactive
same,Potency,[7],inactive
same,Potency,[3],inactive
same,Potency,[2],inactive
same,outcome,[4],inactive
same,outcome,[5],inactive
CCN(C(C)=O)c1cccc(-c2ccnc3c(C#N)cnn23)c1,Potency,[1],inactive
same,Potency,[2],inactive
CN(C)[C@@H]1C(=O)C(C(N)=O)=C(O)[C@@]2(O)C(=O)C3=C(O)c4c(O)cccc4[C@@](C)(O)[C@H]3C[C@@H]12,Potency,[1],inactive
same,Potency,[2],inactive
